Bioassay records from PubChem BioAssay.
The entries come from a sample that favours hits as a whole.
Shiga toxin inh: A qHTS for Small Molecule Inhibitors of Shiga Toxin | actives 9.2% (n = 290,000) | inhibition, % at 38.7 µM | AID 2315, 2010 | Vero cells, Shiga toxin protein synthesis inhibition reporter; in the data active = inhibition mostly above about 28%, no sharp cut-off; inactive = mostly below about 43%; also: 0% is about no effect
CHX counter: Cycloheximide Counterscreen for Small Molecule Inhibitors of Shiga Toxin; cell reporter, cycloheximide protein synthesis inhibition counterscreen; max response, %; actives 12% (n = 300,000); in the data active = max response mostly above about 13%, no sharp cut-off; inactive = mostly below about 14%; also: read at 38.3 µM for the half of the compounds with a filed dose; 0% is about no effect
Tb PYK inh: qHTS of Trypanosoma Brucei Inhibitors; Potency, µM (series often up to 76.8 µM), for inactives: top-dose activity, negative = inhibition, most hits filed as inhibitors; AID 624173, 2012; TbPYK enzyme, Kinase-Glo Plus ATP luminescence, 45 min; actives 0.12% (n = 410,000); also: potency is read from the fitted curve at half-maximal effect; % is scaled to controls: 0 for no effect and ±100 for the full control effect; nearly all actives have a fitted effect of over 50% in size
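Assay buffer: 50 mM TEA pH 7.2, 100 mM KCl, 10 mM MgCl2, 0.05% BSA, 0.01% Tween-20. Pyruvate kinase from T. brucei plus substrate met compound, then ADP (130 uM final). Luminescence was read post 45 min RT.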
LmPK inhibitor: qHTS Assay for Inhibitors of Leishmania Mexicana Pyruvate Kinase (LmPK); Q27686; purified LmPK, Kinase-Glo ATP luminescence, 1 h; Potency, µM (series often up to 57.5 µM), for the others: top-dose activity change, negative = inhibition, hits mostly inhibitors; actives 0.37% (n = 290,000); AID 1721, 2009; also: potency is read from the fitted curve at half-maximal effect; % is scaled to controls: 0 for no effect and ±100 for the full control effect
Target sequence (Q27686 whole entry, looked up): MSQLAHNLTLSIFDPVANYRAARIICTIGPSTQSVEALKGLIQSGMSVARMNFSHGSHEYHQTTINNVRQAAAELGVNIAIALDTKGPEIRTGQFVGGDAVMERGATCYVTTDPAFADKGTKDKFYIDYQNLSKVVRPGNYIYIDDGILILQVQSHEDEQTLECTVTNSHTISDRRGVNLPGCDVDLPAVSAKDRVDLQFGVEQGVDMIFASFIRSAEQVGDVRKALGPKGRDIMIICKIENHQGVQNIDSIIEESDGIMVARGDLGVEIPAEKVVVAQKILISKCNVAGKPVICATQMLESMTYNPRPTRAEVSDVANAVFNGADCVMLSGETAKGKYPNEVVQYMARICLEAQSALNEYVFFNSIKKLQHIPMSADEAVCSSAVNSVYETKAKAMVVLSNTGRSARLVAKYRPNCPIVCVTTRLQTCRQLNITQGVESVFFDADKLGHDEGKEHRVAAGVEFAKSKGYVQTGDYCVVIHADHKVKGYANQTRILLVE
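Purified LmPK (0.1 nM) with 0.5 mM PEP and 0.1 mM ADP in imidazole buffer pH 7.2 with MgCl2/KCl, 1 h at room temperature. ATP formed was read by luciferase luminescence and normalized to no-enzyme and uninhibited controls.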
FBPA Giardia inh: qHTS Assay for Inhibitors of Fructose-1,6-bisphosphate Aldolase from Giardia Lamblia; A8B2U2; purified Giardia FBPA; Potency, µM (top dose mostly 59.6 µM), without a hit: top-dose activity, negative = inhibition, hits mostly inhibitors; actives 0.71% (n = 290,000); AID 2451, 2010; also: potency is read from the fitted curve at half-maximal effect; % is scaled to controls: 0 for no effect and ±100 for the full control effect; nearly all actives have a fitted effect of over 55% in size
Target sequence (A8B2U2 whole entry, looked up): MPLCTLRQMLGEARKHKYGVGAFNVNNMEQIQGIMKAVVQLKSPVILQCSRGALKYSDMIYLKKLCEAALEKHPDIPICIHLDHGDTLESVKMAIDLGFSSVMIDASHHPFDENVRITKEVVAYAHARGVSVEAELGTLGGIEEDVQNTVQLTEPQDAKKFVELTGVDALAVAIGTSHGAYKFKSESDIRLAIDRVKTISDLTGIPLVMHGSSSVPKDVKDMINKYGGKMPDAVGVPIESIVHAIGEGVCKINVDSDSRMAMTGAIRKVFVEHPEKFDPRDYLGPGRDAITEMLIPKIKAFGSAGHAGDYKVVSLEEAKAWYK
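Giardia FBPA (40 nM reagent) was preincubated 10 min at RT with compound (up to 57.5 uM final), then substrate plus GAPDH/TPI/NAD/arsenate coupling system with diaphorase/resazurin was added; resorufin fluorescence (525/598 nm) was read after 20 min.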
Sm TGR block: qHTS Assay for the Inhibitors of Schistosoma Mansoni Peroxiredoxins; Schistosoma mansoni thioredoxin glutathione reductase (TGR), Q962Y6; purified TGR, DTNB reduction, TNB absorbance 405 nm; Potency, µM (titrated, usually from 114 µM), for the others: top-dose activity change, negative = inhibition, most hits filed as inhibitors; actives 3% (n = 360,000); also: potency is read from the fitted curve at half-maximal effect; % is scaled to controls: 0 for no effect and ±100 for the full control effect; nearly all actives have a fitted effect of over 60% in size
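TGR 20 nM + NADPH 100 uM (dispensed conc.), cpd preinc 15 min RT; start with NADPH (500 uM addition) then DTNB (15 mM addition). Kinetic TNB absorbance, 405 nm filter. Four-parameter Hill fit across titration.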
An asterisk follows results filed as active; ? = inconclusive; nt = no result given; [ ] = another dose, or the depositor's remark. Unless noted, calls follow the shape of the dose curve; as a rule, active = well fitted curve in the direction sought with a large enough effect; inconclusive = small, poorly fitted or top-dose-only effect, or another doubt; inactive = no such curve, though single readings can be large; an effect the other way counts as inactive or inconclusive.

SMILES | Shiga toxin inh | CHX counter | Tb PYK inh | LmPK inhibitor | FBPA Giardia inh | Sm TGR block
Cc1cc(-c2ccc(C(=O)O)s2)cnc1N | 76.2* | 43.2* | -11.3% | -6.9% | 6.2% | 0.5%
Cn1c(=S)c2[nH]c(SCCN)nc2n(C)c1=O | nt | nt | -11.3% | nt | nt | nt
CC(C)[C@H](NC(=O)c1ccco1)C(=O)OCC(=O)NC12CC3CC(CC(C3)C1)C2 | 59.3* | 21.2* | 0.1% | -1.0% | 3.7% | -1.6%
O=C(NCc1ccccc1Cl)c1ccc2c(c1)nnn2C1CCCC1 | nt | nt | -3.1% | nt | nt | 9.9%
CN1OC[C@@H]2CN(S(=O)(=O)c3ccccc3)[C@H](c3ccc(-n4ccnc4)cc3)C[C@@H]21 | nt | nt | 0.5% | nt | nt | nt
CN(C)c1ncnc2ccc(-c3cccc(C#N)c3)cc12 | nt | nt | nt | nt | 1.9% | nt
CC(NC(=O)c1ccco1)C(=O)N1CCN(S(=O)(=O)c2ccccc2C#N)CC1 (configuration not stated) | nt | nt | -7.2% | nt | nt | -15.6%
CC(c1ccco1)N(C(=O)COc1ccc(Cl)cc1Cl)c1ccccn1 (configuration not stated) | 125.8* | 53.2* | 4.2% | -12.4% | 3.4% | -16.2%
O=C(Nc1ccc(N2CCN(C(=O)c3ccco3)CC2)cc1)c1cccc(F)c1 | 16.2 | 22.2* | 0.2% | 0.8% | -12.8% | 8.1%
O=C(CSc1nccn1-c1ccc(F)cc1)Nc1ccc2c(c1)OCO2 | 45.3 | 5.0 | 0.2% | 4.4% | nt | 1.1%
Cc1nn2cnnc2c(C)c1Cc1c(F)cccc1Cl | -4.2 | -1.3 | 2.5% | -0.1% | 7.6% | ?
COC(=O)/C(=C/c1cn(C(C)=O)c2ccccc12)[N+](=O)[O-] | 23.9 | -2.4 | -9.3% | 2.0% | -12.8% | 3.55µM*
O=C(/C=C/c1ccccc1)NC(=S)NNC(=O)c1ccco1 | 65.4* | 20.4* | -4.2% | -2.8% | ? | -3.1%
Cc1ccc(NC(=O)C2CCCN(S(=O)(=O)c3ccc(C)cc3)C2)cc1 (configuration not stated) | nt | nt | 3.7% | nt | nt | 7.2%
Cc1cccc(OCc2ccc(C(=O)N3CCOCC3)o2)c1 | 7.3 | 4.7 | -0.7% | -4.0% | 3.7% | -7.3%
Cc1nn(-c2ccccc2)c(/N=C/c2ccc(O)cc2)c1-c1ccccc1 | 45.4 | 26.5* | 1.4% | 4.1% | 9.1% | -4.5%
COc1cccc(CNc2cc(C)ccn2)c1O | 50.8* | 38.6* | -10.2% | -5.7% | 7.5% | 22.4µM*
CN(CCN1CCOCC1)Cc1nc(-c2ccc(Cl)cc2)no1 | 10.6 | 2.2 | 4.9% | -8.8% | 3.2% | -8.2%
COc1ccc(/C=C/c2nc3ccccc3n2Cc2ccc(OC)c(OC)c2)cc1 | 57.1* | 70.4* | -5.2% | -23.3% | -23.0% | -3.9%
O=C(CSc1nc2ccccc2s1)Nc1ccc(N2CCOCC2)c(Cl)c1 | 12.0 | 1.0 | -13.5% | 3.8% | -6.1% | -15.3%
CC1CCN(C(=O)c2ccc3ccccc3c2)CC1 | 52.4* | 39.2* | 1.1% | -0.2% | 15.7% | -19.2%
CC(C)CCNC(=O)CCc1nnc(Cc2c[nH]c3ccccc23)o1 | 10.0 | 9.0 | -13.8% | 0.9% | 1.8% | 12.6µM*
CCOC(=O)Nc1ccc(C)cc1Br | -2.0 | 1.0 | 8.3% | -1.8% | 0.3% | 0.1%
O=C(NCc1cccs1)c1cnc(Cl)c(Cl)c1 | 45.0* | 29.9* | -0.6% | 5.0% | -0.9% | 4.0%
COc1ccc(C(=O)NCCn2ccc3ccccc32)c(OC)c1 | 42.4 | 37.5* | -3.9% | 0.1% | -9.8% | -8.0%
SMILES | Shiga toxin inh | CHX counter | Tb PYK inh | LmPK inhibitor | FBPA Giardia inh | Sm TGR block
CCOC(=O)c1cccc(NS(=O)(=O)c2cc3c(cc2C)NC(=O)CO3)c1 | nt | nt | -5.6% | nt | nt | 3.3%
Cc1nnc(SCc2ccc(Cl)cc2)c2cc3occc3n12 | nt | nt | 0.0% | nt | nt | 3.9%
COc1ccccc1C(=O)Nc1ccc2ccccc2c1 | nt | nt | 3.5% | nt | nt | nt
Cc1ccnc(Nc2nc(-c3ccc(O)cc3O)cs2)c1 | 22.2* | 24.8* | 0.9% | 5.4% | 9.1% | 8.7%
COc1cccc(S(=O)(=O)NCc2ccc(C(=O)NCC3CCCO3)cc2)c1 (configuration not stated) | 45.5* | 22.0 | -2.9% | -0.7% | 5.1% | -8.9%
CCCCNC(=O)c1ccc2c(c1)ncn2C1CCCCC1 | -4.2 | 11.8 | -0.3% | 1.0% | 3.6% | 3.4%
COCc1nnc(NC(=O)c2ccco2)s1 | 14.0 | -1.4 | 0.5% | 0.0% | -8.8% | 9.1%
CCN1CCN(Cc2c(O)ccc3oc(C)c(C(=O)Nc4cccc(Cl)c4C)c23)CC1 | nt | nt | 2.3% | nt | nt | -1.6%
COc1ccc(C2/C(=C(/O)c3ccc4c(c3)CC(C)O4)C(=O)C(=O)N2CCN2CCOCC2)cc1 (configuration not stated) | -17.5 | -1.5 | -3.4% | -3.1% | -2.6% | -5.6%
O=C1NC(=Nc2ccccc2)S/C1=C\c1cccnc1 | 8.0 | 1.2 | 3.7% | -2.3% | 0.4% | -0.5%
Cc1ccccc1NC(=O)COC(=O)c1ccc(S(C)(=O)=O)c([N+](=O)[O-])c1 | 11.3 | 13.5* | -5.6% | -2.4% | 3.9% | 1.41µM*
Cc1ccc(NC(=O)CSc2nc3ccc(NC(=O)c4ccco4)cc3s2)cc1 | nt | nt | 1.6% | nt | nt | -6.9%
Cc1nc(N)nc(N/N=C/c2ccccc2)n1 | 40.7* | 14.0* | -5.3% | -8.7% | -16.3% | -6.3%
CCc1nc2oc3ccc(C)cc3c(=O)c2cc1C(=O)OC | 30.2* | 24.0* | -1.5% | -0.5% | 3.5% | -6.5%
CCc1nnc(NC(=O)c2ccc3ccccc3n2)s1 | 70.0* | 45.1* | -15.1% | -18.8% | ? | 16.6%
Cc1ccc(C)c(C(=O)COc2ccccc2[N+](=O)[O-])c1 | 25.5* | 36.3* | 2.7% | -2.8% | -4.5% | -2.9%
O=C(/C=C/c1ccc(F)cc1)NC(=S)Nc1ccccc1 | 34.1* | 12.6 | 17.3% | 2.1% | -6.6% | -35.0%
CCS(=O)(=O)c1ccccc1C(=O)Nc1ccc(-c2nc3ccccc3s2)cc1 | nt | nt | -0.4% | nt | nt | 8.8%
CN1CCN(C(=O)CCC(=O)c2ccc(F)cc2)CC1 | 15.5 | 15.4 | -6.5% | 4.8% | -4.6% | -11.0%
CCc1ccc(/C=N\NC(=O)c2ccc(Br)o2)s1 | 99.6* | 89.7* | 4.6% | -12.0% | -11.9% | 0.8%
COc1ccc([C@H]2CC(=O)C=C(c3ccc(F)cc3OCc3ccccc3)C2)cc1OC | nt | nt | -7.8% | nt | nt | -11.7%
Cc1c(NC(=O)c2cccc3c(Cl)cccc23)cccc1-c1nc2ccccc2o1 | nt | nt | 0.4% | nt | nt | 6.6%
